Experimental data reported in PubChem BioAssay (Tox21).
“And” between values parts separate entries of the source, which are not always exact repeats. Equal entries are not always repeated. Results filed as inconclusive are left out. The source made the active and inactive calls. Calls come from the whole dose curve; as a rule, active = well fitted cell-killing curve with a large enough effect in the repeat runs; inconclusive = weak or mixed curves, or effect the other way; inactive = no such curve, though single readings can be large or run the other way.

test: qHTS assay to identify small molecule antagonists of the thyroid receptor (TR) signaling pathway - cell viability counter screen (AID 743064); settings: GH3.TRE-Luc viability, CellTiter-Fluor, 24 h; series mostly up to 70.3 µM; activity change, negative = cytotoxic: at the top concentration; note: nearly all actives have a fitted effect of over 50% in size
Source text: National Center for Advancing Translational Sciences [NCATS]
NIH Chemical Genomics Center [NCGC]
U.S. Environmental Protection Agency [EPA]
National Institutes of Environmental Health Sciences [NIEHS]
National Toxicology Program [NTP]
U.S. Food and Drug Administration [FDA]
Thyroid receptor (TR), a nuclear hormone receptor, plays an important role in development, proliferation, differentiation, metabolism, brain function, and cardiovascular system. […] To profile the Tox21 10K compound library in TR signaling, a cell-based GH3-TRE-Luc assay (GH3.TRE-Luc cell line, developed by the laboratory of Dr. Albertinka J. Murk, Wageningen University) was used to measure the inhibition of TR. GH3 (rat pituitary tumor) cells stably expressing a TR activity sensor consisting of two TR response elements and a luciferase reporter gene. The cytotoxicity of the Tox21 compound library against the GH3.TRE-Luc cell line was tested in parallel by measuring the cell viability using CellTiter-Fluor assay (Promega, Madison, WI) in the same wells.
Tox21 Assay Protocol Summary:
GH3.TRE-Luc cells were dispensed at 1500 cells/4 uL/well into 1536-well white solid bottom plates using a Multidrop Combi dispenser (Thermo Fisher Scientific Inc., Waltham, MA). After the assay plates were incubated at 37 C for 4 hours, 23 nL of library compound or DMSO controls was transferred to the assay plates by a pintool station (Kalypsys, San Diego, CA), followed by addition of 1 ul of T3 (1 nM, final concentration in the wells) to stimulate TR transactivation. The assay plates were incubated at 37 C for 23.5 h, and then 1 uL of CellTiter-Fluor reagent (Promega, Madision, WI) of measuring cytotoxicity was added to each well using a Bioraptr Flying Reagent Dispenser (FRD) workstation (Beckman Coulter, Indianapolis, IN, USA). The plates were incubated at 37C and 5% CO2 for additional 30 min, and fluorescence intensity was measured by a ViewLux plate reader (PerkinElmer, Shelton, CT).
% is set by controls: 0 for no effect and ±100 for the full control effect; potency is the fitted concentration of half-maximal effect.

Compound | activity change, negative = cytotoxic | Potency
CCN(CC)CCNC(=O)c1cc(Cl)c(N)cc1OC | 7.84% (inactive) | 
CCOCCC(=O)OCC | -6.11% [at 95 µM] (inactive) | 
COC(=O)CC(C(C)=O)C(=O)OC (stereo not given) | 24.9% (inactive) | 
CCN(CC)C(=O)/C(C#N)=C/c1cc(O)c(O)c([N+](=O)[O-])c1 | -6.31% (inactive) | 
FC(F)(F)C(F)(F)C(F)(F)C(F)(F)CCI | 19.6% [at 32.5 µM] (inactive) | 
COc1cc(NC(C)CCCN)c2ncccc2c1 (stereo not given) |  | 11.4 µM (active)
COc1ccc(-c2cc(=S)ss2)cc1 | -5.62% (inactive) | 
CCN(Cc1cccc(S(=O)(=O)O)c1)c1ccc(C(=C2C=CC(=[N+](CC)Cc3cccc(S(=O)(=O)O)c3)C=C2)c2ccc(O)cc2S(=O)(=O)[O-])cc1 |  | 37.1 µM (active)
CC(=O)OCCC(C)CC(C)(C)C (stereo not given) | 10.5% (inactive) | 
O=[N+]([O-])c1ccc2ncccc2c1 | -6.53% (inactive) | 
CC(CO)(CO)C(=O)O | 4.05% [at 95 µM] (inactive) | 
CC(C)OC(=O)c1ccccc1C(=O)OC(C)C | 8.67% (inactive) | 
CC1CCc2nccnc21 (stereo not given) | 4.35% (inactive) | 
C=CC(=O)NC(C)C | -13.3% (inactive) | 
CC(O)Cn1cnc2c1c(=O)n(C)c(=O)n2C (stereo not given) | -1.92% [at 32.5 µM] (inactive) | 
CCCCOC(=O)CCCCC(=O)OCCCC | 0.143% (inactive) | 
O=C(O)CN1C(=O)c2cccc3cccc(c23)C1=O | 15.1% (inactive) | 
O=NN(CCCl)C(=O)NCCCl | 25.4% (inactive) | 
Nc1ccc(NC(=O)c2ccc(N)cc2)cc1 | -12.5% (inactive) | 
COC(CC(C)CCCC(C)(C)O)OC (stereo not given) | 11.2% (inactive) | 

Compound | activity change, negative = cytotoxic | Potency
C=CC(=O)O | 13.6% (inactive) | 
O=C(Oc1ccccc1)c1ccc2ccccc2c1O | -3.54% (inactive) | 
NC(=O)CCCCC(N)=O | 3.49% (inactive) | 
CNC1CCCN(c2c(F)cc3c(=O)c(C(=O)O)cn(C4CC4)c3c2OC)C1 (stereo not given) | 2.09% (inactive) | 
CN1CCCN(C(c2ccccc2)c2ccc(Cl)cc2)CC1 (stereo not given) |  | 6.68 µM (active)
CC[C@H]1OC(=O)[C@H](C)[C@@H](O[C@H]2C[C@@](C)(OC)[C@@H](O)[C@H](C)O2)[C@H](C)[C@@H](O[C@@H]2O[C@H](C)C[C@H](N(C)C)[C@H]2O)[C@](C)(O)C[C@@H](C)CN(C)[C@H](C)[C@@H](O)[C@]1(C)O |  | 29.8 µM (active) and 40.5 µM (active)
Cc1ccccc1S(N)(=O)=O | 12.2% (inactive) | 
O=C(O)CCS | 15.8% [at 95 µM] (inactive) | 
O=C(O)CO | 6.34% (inactive) | 
O=C(O)c1cccc(C[C@@H]2COc3ccc(OCc4nc5cc(F)ccc5s4)cc3[C@@H]2O)c1 | -0.263% (inactive) | 
O=c1[nH][nH]c(=O)c2cc([N+](=O)[O-])ccc12 | -3.21% [at 95 µM] (inactive) | 
Nc1ccc(S(=O)(=O)NCc2ccccc2)cc1 | -1.25% (inactive) | 
Cc1cccc(C)c1NC(=O)c1cc(S(N)(=O)=O)c(Cl)cc1O | 24.7% (inactive) | 
COc1cc(S(=O)(=O)Nc2ccccc2)c(OC)cc1N | -5.72% (inactive) | 
CC(C)(C)C1(CCc2ccc(Cl)cc2)CO1 (stereo not given) | 16.4% (inactive) | 
CCCCCCOC(=O)CCCCC | 28.9% (inactive) | 
Cc1c(C2(c3cc(Br)c(O)c(Br)c3C)OS(=O)(=O)c3ccccc32)cc(Br)c(O)c1Br |  | 42 µM (active)
COc1ccc(CCN(C)CCCN2CCc3cc(OC)c(OC)cc3CC2=O)cc1OC | -9.85% (inactive) | 
CC(C)CC(O)CC(C)C | 16.6% (inactive) | 
CC(C)c1ccc(C#N)cc1 | 10.6% (inactive) | 
